Experimental data reported in PubChem BioAssay (NCI).
This is part of a sample that, as a whole, favours compounds with a hit. Of some 83,000 tested, about 20% had one in any assay.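 For each line, cells grew in 96-well plates with the test compound present at a single concentration for 48 hours.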 Values without a mark were called inactive. Calls of active or inactive are those of the source. Rule for the calls: active = growth percent below 10; inactive = the rest.

Key:
Experiment in all cases: NCI-60 one-dose screen, 48 h (100 = growth as untreated, 0 = no growth, -100 = all killed)
Conditions in all cases: 10 µM unless noted
[1] = system: SR leukemia
[2] = system: RPMI-8226 leukemia
[3] = system: OVCAR-8 ovarian
[4] = system: OVCAR-5 ovarian
[5] = system: OVCAR-4 ovarian
[6] = system: IGROV1 ovarian
[7] = system: OVCAR-3 ovarian
[8] = system: HS 578T breast
[9] = system: NCI/ADR-RES ovarian
[10] = system: T-47D breast
[11] = system: BT-549 breast
[12] = system: MDA-MB-435 melanoma
[13] = system: SW-620 colon
[14] = system: MCF7 breast
[15] = system: HCT-116 colon
[16] = system: HCC-2998 colon
[17] = system: KM12 colon
[18] = system: SK-OV-3 ovarian

Row | Compound | growth [1] | growth [2] | growth [3] [%] | growth [4] [%] | growth [5] | growth [6] [%] | growth [7] | growth [8] | growth [9] | growth [10] | growth [11] [%] | growth [12] | growth [13] | growth [14] | growth [15] | growth [16] [%] | growth [17] | growth [18]
1 | Fc1ccc(CNc2c3ccccc3nc3ccccc23)c(F)c1 | 25.2% | 28.3% | 40.2 | 51.7 | -8.19% (active) | 35.7 | 70.2% | 75.4% | 36.2% | 47.4% | 82.8 | 66.5% | 29.8% | 10.2% | 14.2% | 41.3 | 60% | –
2 | Cn1cc(C(=O)c2nc(-c3c[nH]c4ccccc34)no2)c2cc(F)ccc21 | 11.2% | 37.5% | 49.3 | 68.3 | 69.8% | 32.5 | 0.717% (active) | 44.8% | 36.5% | 37.8% | 48 | -19.1% (active) | – | 19.2% | 19.5% | 73.9 | 26.7% | –
3 | Clc1ccc(/C=N\N=C\c2ccc(Cl)c(Cl)c2)cc1Cl | 103% | 102% | 85.7 | 66.9 | 97.9% | 79.5 | 119% | 106% | 77.3% | 90.3% | 74.2 | 101% | 53.8% | 72.8% | 53.3% | 96.1 | 101% | –
4 | N#Cc1c(-c2ccc(Cl)cc2)nc(NN2C(=O)c3ccccc3C2=O)nc1N1CCOCC1 | 84% | 105% | 102 | 102 | 98.7% | 109 | 113% | 101% | 107% | 94.7% | – | 106% | 98.8% | 101% | 99.5% | 111 | 107% | –
5 | C=C(C)[C@@H]1CC[C@]2(C(=O)N3CCOCC3)CC[C@]3(C)[C@H](CC[C@@H]4[C@@]5(C)C/C(=C/c6ccncc6)C(=O)C(C)(C)[C@@H]5CC[C@]43C)[C@@H]12 | 34.7% | 4.12% (active) | 55.6 | 93.3 | 49.4% | 71.1 | 52.4% | 74.5% | 72.3% | 26.5% | – | 62.3% | 50.3% | 28.9% | 32.4% | 58.7 | 52.2% | 73.9%
6 | COc1ccc(C(=O)c2cc3c(N)c(C(=O)Nc4ccc(C)cc4)sc3nc2C)cc1 | 18.1% | 24.1% | 22 | 29.6 | 51.1% | 28.6 | -5.4% (active) | -1.41% (active) | 14.9% | 46.6% | 46.5 | -42.9% (active) | 28.3% | 18.8% | 16.2% | 13.9 | 15.5% | –
7 | COC(=O)c1cc(N=C2NC(=O)/C(=C/C=C/c3ccccc3)S2)ccc1O | 27.5% | 18.8% | 25.6 | 71 | 58.9% | 37.6 | 18.7% | 35.3% | 5.59% (active) | 32.8% | – | -35.6% (active) | 31.4% | 17.9% | 18.2% | 49.1 | 23.1% | 33.3%
8 | CC(C)(C)CC(C)(C)NC(=O)Nc1ncccc1OCc1ccccc1 | 89.4% | 84.9% | 99.4 | 91.6 | 84.3% | 93.9 | 98.5% | 106% | 86.2% | 72% | 98.2 | 99.7% | 98.6% | 80.6% | 75.2% | 92.9 | 94.5% | –
9 | Fc1cccc(Oc2ccc(Nc3ncnc4ccc(OCCCN5CCOCC5)cc34)cc2Cl)c1 | 20.9% | 38.5% | 62 | 78.1 | 53.5% | 12.1 | 45.4% | 74.5% | 55.1% | 36% | 79 | 54.3% | 61.1% | 50.4% | 69.4% | 57 | 45.9% | –
10 | CCOC(=O)c1c2c(n3cccc(F)c13)C(=O)c1ncccc1C2=O | 20.5% | 37.5% | 19.3 | 44.3 | 24.4% | 34.4 | -11.1% (active) | 31.5% | 18.7% | 54.5% | – | 13.1% | -7.69% (active) | -23.1% (active) | -10.7% (active) | 25 | 19% | -4.82% (active)
11 | O=C(NCc1ccc(Cl)cc1Cl)C1CCC(=O)N1c1cccs1 (stereo unspecified) | 91.8% | 95.5% | 93.5 | 91.2 | 97.5% | 92.4 | 108% | 101% | 83.9% | 75.8% | 86 | 97.2% | 106% | 88% | 79% | 93.4 | 101% | –
12 | O=C1/C(=C/c2ccc([N+](=O)[O-])cc2)COc2ccc(O)cc21 | 7.84% (active) | -16.4% (active) | 69.5 | 99 | 89.5% | 73.4 | 82.7% | 89.3% | 92.1% | 79.4% | 95 | 82.4% | – | 5.28% (active) | -5.5% (active) | 98.5 | 48% | –
13 | CC(=O)N1N=C(c2ccc(Nc3nc(Nc4ccccc4)nc(Nc4ccccc4)n3)cc2)CC1c1ccccc1 (stereo unspecified) | 62.3% | 59.9% | 82.9 | 91.9 | 96.5% | 54.1 | 88.6% | 89.3% | 84.6% | 46.5% | – | 101% | 99% | 67.5% | 77.1% | 99.2 | 89.6% | –
14 | O=S(=O)(NCCNc1nccc(-c2c(-c3ccc(F)c(O)c3)nc3sccn23)n1)c1ccc(O)cc1 | 38.4% | 17.9% | 32.8 | 104 | 34.1% | 36.1 | 57.4% | 64.1% | 39.6% | 6.97% (active) | 55.1 | 9.31% (active) | 67.1% | 27.6% | 30.4% | 76.5 | 13.9% | –
15 | COC1=CC(c2ccc[nH]2)=N/C1=C\c1[nH]c(C)c(CC(=O)NCc2ccccc2)c1C | -29.1% (active) | 18.4% | 19.4 | 31.5 | 46.3% | 38.2 | 11.1% | 24.6% | -40.7% (active) | 15.1% | – | 15.9% | 20.6% | 11% | 2.09% (active) | 13.9 | -46.1% (active) | 25.7%
16 | Nc1n[nH]c2ccc([C@H]3[C@@H]4C5CCC(C5)[C@@H]4c4c(ccc5[nH]ncc45)N3S(=O)(=O)C3CC3)cc12 (stereo partly specified) | 11.3% | 4.56% (active) | 17.4 | 23.4 | 30.3% | 18.8 | -38.8% (active) | 22.7% | 0.763% (active) | 64.6% | – | -35.3% (active) | 21.9% | 13.1% | 4.97% (active) | 18.4 | 7.27% (active) | –
17 | Cn1ccnc1C(=O)/C=C/c1ccc(C(=O)Nc2ccccc2O)cc1 | -21.2% (active) | -11.9% (active) | 18.6 | 79.3 | 36.4% | 30.9 | -17.9% (active) | 78.9% | 23.7% | 2.47% (active) | 28.4 | 69.3% | 10.3% | 10.2% | 11.6% | 82.7 | 15.2% | –
18 | COc1ccc(C(C)=O)cc1S(=O)(=O)Nc1c(N)nc(SC)[nH]c1=O | 103% | 96.6% | 105 | 104 | 108% | 102 | 103% | 96.9% | 103% | 116% | 117 | 97.7% | 101% | 92.9% | 100% | 99 | 96.7% | –
